The values below come from ChEMBL document CHEMBL3988442, “University of Dundee, Small-Polar-MMV Screening Library” (2021).

For part of these data: Entries with a potency or affinity are not part of this list.

What all share (parameters): scale not given: direction of the effect not stated beside the values
Assay [1] has as its target Protein translocase subunit SecA (Escherichia coli (strain K12)) (UniProt P10408). Description: Assay to Identify E. coli SecA ATPase Inhibitors. To be noted: 30 µM. It is filed as functional.
Assay [2] has as its target T1, Ubiquitin-activating enzyme e1, putative (Leishmania donovani (strain BPK282A1)) (UniProt E9BSI1).
T1 sequence (whole entry): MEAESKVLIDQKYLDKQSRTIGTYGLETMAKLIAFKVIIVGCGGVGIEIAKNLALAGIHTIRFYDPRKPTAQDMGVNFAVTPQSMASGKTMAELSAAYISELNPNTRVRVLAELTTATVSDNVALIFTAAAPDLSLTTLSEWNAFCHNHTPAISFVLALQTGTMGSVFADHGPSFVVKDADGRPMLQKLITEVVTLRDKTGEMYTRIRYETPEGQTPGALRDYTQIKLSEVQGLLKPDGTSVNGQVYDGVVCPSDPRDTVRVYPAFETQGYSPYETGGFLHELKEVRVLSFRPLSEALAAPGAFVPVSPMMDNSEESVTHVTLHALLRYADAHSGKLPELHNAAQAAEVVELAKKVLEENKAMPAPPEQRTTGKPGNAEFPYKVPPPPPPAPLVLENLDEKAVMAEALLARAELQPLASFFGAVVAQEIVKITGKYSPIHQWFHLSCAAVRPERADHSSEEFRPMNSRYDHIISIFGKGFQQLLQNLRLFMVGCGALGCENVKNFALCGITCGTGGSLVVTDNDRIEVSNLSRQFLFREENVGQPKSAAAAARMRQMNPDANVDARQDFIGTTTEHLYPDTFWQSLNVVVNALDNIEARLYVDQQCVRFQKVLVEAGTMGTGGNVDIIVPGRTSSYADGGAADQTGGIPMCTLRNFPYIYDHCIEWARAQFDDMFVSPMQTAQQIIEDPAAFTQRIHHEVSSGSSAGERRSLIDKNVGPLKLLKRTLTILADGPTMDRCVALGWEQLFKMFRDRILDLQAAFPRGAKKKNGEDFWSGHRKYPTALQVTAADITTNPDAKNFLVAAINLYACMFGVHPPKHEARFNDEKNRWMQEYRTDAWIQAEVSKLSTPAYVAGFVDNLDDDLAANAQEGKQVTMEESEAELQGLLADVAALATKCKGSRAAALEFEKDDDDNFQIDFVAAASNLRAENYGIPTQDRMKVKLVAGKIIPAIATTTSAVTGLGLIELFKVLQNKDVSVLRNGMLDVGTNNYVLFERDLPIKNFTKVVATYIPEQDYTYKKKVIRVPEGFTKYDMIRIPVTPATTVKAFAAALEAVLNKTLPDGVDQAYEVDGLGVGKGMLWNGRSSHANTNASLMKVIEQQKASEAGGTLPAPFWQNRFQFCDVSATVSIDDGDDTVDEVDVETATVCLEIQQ
Description: Leishmania donovani Ubiquitin Activating Enzyme (LdE1). To be noted: 30 µM. The format is functional.

Assay [3] concerns the target Sialic acid-binding Ig-like lectin 9 (Homo sapiens) (UniProt Q9Y336). Put plainly: Hs-Siglec9 ALPHAscreen SOP 20170721. To be noted: 10 µM.
The next assay concerns Trypanosoma cruzi. Put plainly: Trypanosoma cruzi phosphomannomutase and mannose-1-phosphate guanylyltransferase assay. The format is functional. As to conditions: 10 µM.
Assay [4] concerns the target T2, Arginase-2, mitochondrial (Homo sapiens) (UniProt P78540).
T2 sequence (whole entry): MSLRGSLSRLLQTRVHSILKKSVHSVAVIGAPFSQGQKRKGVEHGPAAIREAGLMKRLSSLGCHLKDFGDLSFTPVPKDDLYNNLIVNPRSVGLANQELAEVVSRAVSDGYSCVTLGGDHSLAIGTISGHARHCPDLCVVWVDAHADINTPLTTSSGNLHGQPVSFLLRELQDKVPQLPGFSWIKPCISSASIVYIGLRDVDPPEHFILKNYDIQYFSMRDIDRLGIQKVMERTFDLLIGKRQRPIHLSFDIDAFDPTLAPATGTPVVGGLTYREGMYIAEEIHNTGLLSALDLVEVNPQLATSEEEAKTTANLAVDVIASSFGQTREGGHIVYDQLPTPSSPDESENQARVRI
Put plainly: in vitro enzyme assay to detect the production of urea directly proportional to the activity of Arginase II. Further: in the data most compounds retested in dose-response had high values. The format is functional. To be noted: 33.3 µM.

The target in assay [5] is T3, Proteasome subunit beta (Trypanosoma cruzi) (UniProt O96673).
T3 sequence (whole entry): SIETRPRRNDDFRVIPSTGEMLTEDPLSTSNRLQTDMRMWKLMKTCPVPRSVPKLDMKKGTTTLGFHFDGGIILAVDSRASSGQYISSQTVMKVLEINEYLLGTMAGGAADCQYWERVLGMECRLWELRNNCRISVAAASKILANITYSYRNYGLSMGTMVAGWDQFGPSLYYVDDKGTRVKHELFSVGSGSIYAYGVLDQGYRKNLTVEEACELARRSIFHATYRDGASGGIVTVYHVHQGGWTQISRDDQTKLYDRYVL
Put plainly: Trypanosoma cruzi proteasome chymotrypsin-like activity (TcProtChymo) assay. Further: in the data most compounds retested in dose-response had high values. It is filed as functional. To be noted: 9.37 µM.

For the next assay, the species on record is Homo sapiens. Description: To identify inhibition of the IFN signalling (Jak-Stat) pathway via expression of an eGFP reporter gene under the control of an IFN-stimulated response element (ISRE) containing MxA promoter. It is filed as functional. As to conditions: 30 µM.
In assay [6] the target is T4, Tyrosyl-tRNA synthetase, putative (Trypanosoma cruzi (strain CL Brener)) (UniProt Q4DSP6).
T4 sequence (whole entry): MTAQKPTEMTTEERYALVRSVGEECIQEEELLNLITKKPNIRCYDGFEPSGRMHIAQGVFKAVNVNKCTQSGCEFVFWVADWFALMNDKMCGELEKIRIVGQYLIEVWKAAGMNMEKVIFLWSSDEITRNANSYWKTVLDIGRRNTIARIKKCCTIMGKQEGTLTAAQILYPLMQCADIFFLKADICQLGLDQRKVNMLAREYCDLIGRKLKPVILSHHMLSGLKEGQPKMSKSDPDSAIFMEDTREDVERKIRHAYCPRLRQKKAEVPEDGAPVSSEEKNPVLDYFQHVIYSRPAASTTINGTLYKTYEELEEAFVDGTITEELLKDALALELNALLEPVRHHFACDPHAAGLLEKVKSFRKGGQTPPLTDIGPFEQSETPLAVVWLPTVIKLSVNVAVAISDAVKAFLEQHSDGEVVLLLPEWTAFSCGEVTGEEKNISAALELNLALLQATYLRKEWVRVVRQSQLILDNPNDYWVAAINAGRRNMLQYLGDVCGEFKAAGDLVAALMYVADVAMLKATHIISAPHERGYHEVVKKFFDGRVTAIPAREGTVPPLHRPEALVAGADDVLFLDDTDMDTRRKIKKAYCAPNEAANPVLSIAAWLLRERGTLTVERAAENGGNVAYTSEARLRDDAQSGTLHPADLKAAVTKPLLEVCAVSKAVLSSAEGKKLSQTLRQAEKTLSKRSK
Put plainly: Trypanosoma cruzi tyrosyl tRNA synthetase (TcYRS) _High Tyrosine SOP. Further: in the data most compounds retested in dose-response had high values. It is filed as functional. As to conditions: 30 µM.

Assay [7] has as its target T4, Tyrosyl-tRNA synthetase, putative (Trypanosoma cruzi (strain CL Brener)). Put plainly: Trypanosoma cruzi tyrosyl tRNA synthetase (TcYRS) SOP. It is filed as functional. As to conditions: 30 µM.
The target in assay [8] is Chromo domain-containing protein 1 (Saccharomyces cerevisiae (strain ATCC 204508 / S288c) (Baker's yeast)) (UniProt P32657). Description: ScCHD-1 Enzyme Inhibition Assay. Further: in the data most compounds retested in dose-response had high values. It is filed as functional. To be noted: 30 µM.
Sequence of Chromo domain-containing protein 1 (Saccharomyces cerevisiae (strain ATCC 204508 / S288c) (Baker's yeast)) (P32657 whole entry, the tested form may be a part): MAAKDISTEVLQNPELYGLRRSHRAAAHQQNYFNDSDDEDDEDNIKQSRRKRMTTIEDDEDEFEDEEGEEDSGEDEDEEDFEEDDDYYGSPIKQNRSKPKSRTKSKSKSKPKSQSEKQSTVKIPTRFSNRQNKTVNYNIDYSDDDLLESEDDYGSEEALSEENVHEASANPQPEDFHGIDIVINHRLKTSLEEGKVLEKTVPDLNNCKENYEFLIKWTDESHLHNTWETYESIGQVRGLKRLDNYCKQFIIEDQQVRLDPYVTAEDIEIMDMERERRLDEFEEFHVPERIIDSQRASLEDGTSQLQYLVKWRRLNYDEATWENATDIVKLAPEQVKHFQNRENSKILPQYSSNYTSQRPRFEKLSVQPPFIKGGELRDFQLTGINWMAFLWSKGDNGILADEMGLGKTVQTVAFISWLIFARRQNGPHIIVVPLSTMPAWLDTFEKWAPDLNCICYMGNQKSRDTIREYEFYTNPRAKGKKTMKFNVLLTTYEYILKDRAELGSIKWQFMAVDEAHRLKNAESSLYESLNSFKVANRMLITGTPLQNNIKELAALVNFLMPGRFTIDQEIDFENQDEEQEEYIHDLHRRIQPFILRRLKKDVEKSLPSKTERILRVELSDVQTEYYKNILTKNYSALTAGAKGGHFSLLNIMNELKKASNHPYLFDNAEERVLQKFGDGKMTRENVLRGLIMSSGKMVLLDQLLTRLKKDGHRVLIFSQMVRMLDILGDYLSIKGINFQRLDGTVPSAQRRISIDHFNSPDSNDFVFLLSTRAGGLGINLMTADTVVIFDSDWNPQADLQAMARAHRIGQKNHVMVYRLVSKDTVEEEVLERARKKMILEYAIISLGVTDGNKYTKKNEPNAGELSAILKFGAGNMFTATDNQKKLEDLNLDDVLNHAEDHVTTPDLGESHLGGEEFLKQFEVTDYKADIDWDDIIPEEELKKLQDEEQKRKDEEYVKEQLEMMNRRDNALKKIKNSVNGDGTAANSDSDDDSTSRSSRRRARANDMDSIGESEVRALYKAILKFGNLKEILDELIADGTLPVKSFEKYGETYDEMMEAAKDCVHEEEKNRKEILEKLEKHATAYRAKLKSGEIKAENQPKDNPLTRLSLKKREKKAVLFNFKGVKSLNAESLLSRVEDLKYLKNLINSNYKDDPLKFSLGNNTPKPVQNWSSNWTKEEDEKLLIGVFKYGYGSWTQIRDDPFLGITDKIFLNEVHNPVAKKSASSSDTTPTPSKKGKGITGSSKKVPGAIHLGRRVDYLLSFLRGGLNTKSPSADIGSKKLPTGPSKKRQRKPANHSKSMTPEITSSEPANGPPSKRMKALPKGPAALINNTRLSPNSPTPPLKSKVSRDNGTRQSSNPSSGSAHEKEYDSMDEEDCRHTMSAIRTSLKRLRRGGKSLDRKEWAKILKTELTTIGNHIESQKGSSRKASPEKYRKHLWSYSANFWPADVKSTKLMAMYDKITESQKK

Sequence of Protein translocase subunit SecA (Escherichia coli (strain K12)) (P10408 whole entry): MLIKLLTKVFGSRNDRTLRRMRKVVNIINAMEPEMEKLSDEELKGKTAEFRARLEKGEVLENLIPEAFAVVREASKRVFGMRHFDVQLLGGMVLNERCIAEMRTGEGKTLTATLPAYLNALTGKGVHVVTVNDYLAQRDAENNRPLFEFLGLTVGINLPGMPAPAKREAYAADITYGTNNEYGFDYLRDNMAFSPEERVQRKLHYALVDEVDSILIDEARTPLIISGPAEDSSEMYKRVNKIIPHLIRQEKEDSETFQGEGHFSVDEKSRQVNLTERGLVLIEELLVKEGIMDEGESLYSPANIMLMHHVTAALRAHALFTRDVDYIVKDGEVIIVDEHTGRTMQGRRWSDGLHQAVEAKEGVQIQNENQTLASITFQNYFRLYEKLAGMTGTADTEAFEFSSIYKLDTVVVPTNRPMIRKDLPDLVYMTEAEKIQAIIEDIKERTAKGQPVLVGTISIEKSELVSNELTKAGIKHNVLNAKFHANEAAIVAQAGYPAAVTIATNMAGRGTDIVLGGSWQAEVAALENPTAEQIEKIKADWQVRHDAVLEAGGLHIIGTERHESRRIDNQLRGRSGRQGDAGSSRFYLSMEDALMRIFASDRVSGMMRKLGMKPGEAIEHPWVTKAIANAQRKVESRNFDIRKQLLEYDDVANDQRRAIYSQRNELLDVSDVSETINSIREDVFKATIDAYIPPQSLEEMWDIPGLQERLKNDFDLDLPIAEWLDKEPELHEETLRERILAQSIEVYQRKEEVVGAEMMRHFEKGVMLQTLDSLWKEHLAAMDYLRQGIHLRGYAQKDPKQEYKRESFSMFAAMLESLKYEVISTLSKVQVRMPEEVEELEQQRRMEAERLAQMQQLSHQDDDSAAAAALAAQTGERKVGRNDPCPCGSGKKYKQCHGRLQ
Sequence of Sialic acid-binding Ig-like lectin 9 (Homo sapiens) (Q9Y336 whole entry): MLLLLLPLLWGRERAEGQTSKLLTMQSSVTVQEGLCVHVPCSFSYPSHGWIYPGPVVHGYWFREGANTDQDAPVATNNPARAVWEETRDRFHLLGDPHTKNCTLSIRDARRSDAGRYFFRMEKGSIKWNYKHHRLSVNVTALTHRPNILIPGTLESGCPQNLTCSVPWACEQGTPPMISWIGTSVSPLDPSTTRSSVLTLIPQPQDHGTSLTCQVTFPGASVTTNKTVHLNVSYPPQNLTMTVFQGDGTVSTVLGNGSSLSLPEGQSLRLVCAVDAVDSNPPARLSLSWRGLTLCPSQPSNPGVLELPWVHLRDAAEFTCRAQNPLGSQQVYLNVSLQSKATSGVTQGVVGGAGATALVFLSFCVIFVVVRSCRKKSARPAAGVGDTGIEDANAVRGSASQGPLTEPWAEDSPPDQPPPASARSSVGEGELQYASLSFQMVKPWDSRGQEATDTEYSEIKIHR

In the case of `O=C1COC2(CCN(C(=O)c3ccco3)CC2)CN1Cc1ccccn1`, the Percent Effect in assay [1] is -3.84%; in assay [2], 16.9%; in assay [3] it was 2.04%; in the assay with Trypanosoma cruzi, 0%; in [4], 5.48%; in assay [5] it was 8.84%. For the same compound, the Percent Effect in the assay filed under Homo sapiens was -15.4%; in assay [6], 11.6%; in assay [7], 20%; in [8], -5.91%.
In the case of `NC(=O)N1CCC2(CC1)CN(Cc1cccnc1)C(=O)CO2`, the Percent Effect in assay [1] was -0.758%; in assay [2], 11.7%; in assay [3], 1.96%; in the assay with Trypanosoma cruzi it was -0.188%; in assay [4] it was 1.37%; in [5], 8.5%. Besides, the Percent Effect in the assay listed under Homo sapiens is -22.1%; in [6] it was 10.6%; in assay [7] it was 15%; in assay [8], -1.18%.
Turning to `Cc1cccc(CN2C(=O)CCC23CCN(c2ncc(F)cn2)CC3)n1`, the Percent Effect in [1] is -5.56%; in assay [2], 16.9%; in assay [3], -3.32%; with Trypanosoma cruzi it was -1.13%; in [4], 5.02%; in [5], 0.258%. The Percent Effect in the assay listed under Homo sapiens is -16%; in assay [6] it was 11.6%; in [7] it was 15%; in assay [8] it was -8.12%.
For the compound `CCn1cc2c(n1)C(COC)CN(C(=O)COc1ccccc1C)C2` (stereo not given), the Percent Effect in assay [1] was -5.08%; in assay [2], -3.9%; in [3] it was 1.02%; with Trypanosoma cruzi, -5.16%; in [4], -13.4%; in [5], 11%. Further, the Percent Effect in the assay listed under Homo sapiens was found to be 4.86%; in assay [6] it was 2.63%; in assay [7], 5.13%; in assay [8], 2.06%.
With `O=C(Cn1c(=O)nc2n1C(=O)N(c1ccccc1)C2)Nc1ccccc1`, the Percent Effect was -6.94% in [1]; 16.2% in assay [2]; 9.15% in assay [3]; 2.23% in the assay with Trypanosoma cruzi; 24.8% in assay [4]; 23.6% in [5]. Further, the Percent Effect came out at 5.58% in the assay listed under Homo sapiens, 6.92% in assay [6], 14.6% in assay [7] and 75.6% in assay [8].
As to `COc1ncccc1CNC(=O)c1cccc(C)n1`, the Percent Effect in assay [1] is -0.149%; in assay [2], 23.1%; in [3] it was -18.5%; with Trypanosoma cruzi, 6.1%; in assay [4] it was -5.74%; in [5], 18.5%. Moreover, the Percent Effect in the assay listed under Homo sapiens was 18.5%; in assay [6], 6.22%; in assay [7], 22.9%; in assay [8], -3.56%.
As to `Cc1ncnc(NCc2cc3n(n2)CCCN(S(C)(=O)=O)C3)c1C`, the Percent Effect in assay [1] was -4.52%; in assay [2] it was 8.11%; in [3], 3.12%; in the assay on Trypanosoma cruzi it was -1.07%; in assay [4], -1.75%; in [5] it was 7.71%. Further, the Percent Effect is -0.0892% in the assay listed under Homo sapiens, 5.85% in [6], 14.6% in [7] and -4.37% in assay [8].
Consider `Cc1ccc(NC2CCN(C(=O)c3n[nH]c4ccccc34)CC2)nn1`, for which the Percent Effect is -2.85% in assay [1]; 5.33% in assay [2]; 0.786% in assay [3]; -5.62% in the assay with Trypanosoma cruzi; 3.55% in [4]; -2.29% in assay [5]. Also, the Percent Effect was 12.2% in the assay listed under Homo sapiens, 3.68% in assay [6], 5.13% in [7] and -6.5% in assay [8].
As for `Cc1ccc(C(=O)NCCNc2ncccc2C#N)c(=O)[nH]1`, the Percent Effect was -1.94% in assay [1]; 5.2% in assay [2]; -3.54% in assay [3]; -8.77% in the assay on Trypanosoma cruzi; -15% in [4]; 15.3% in assay [5]. Besides, the Percent Effect is 17.6% in the assay listed under Homo sapiens, 6.86% in assay [6], 7.06% in [7] and -7.29% in assay [8].
As for `COc1ccc(CN2CCC3(CC2)CCN(CC(C)C)C3=O)cc1`, the Percent Effect in assay [1] was -1.79%; in assay [2], -1.3%; in assay [3], -0.794%; in the assay with Trypanosoma cruzi, -0.75%; in assay [4] it was -3.2%; in [5], -0.601%. Moreover, the Percent Effect is 6.85% in the assay filed under Homo sapiens, 0.966% in assay [6], 0% in assay [7] and -5.19% in [8].
In the case of `CCc1nc(C2CCCN2C(=O)c2c[nH]c(C)n2)no1` (stereo not given), the Percent Effect in assay [1] is -9.57%; in assay [2], 10.7%; in assay [3], 18.3%; in the assay with Trypanosoma cruzi it was 3.41%; in assay [4], -2.66%; in [5], 12.1%. Besides, the Percent Effect in the assay filed under Homo sapiens is -2.6%; in assay [6], 7.89%; in assay [7], 12.8%; in assay [8] it was -9.37%.
On to `COc1cccc(CN2CCCC3(CCN(C(=O)[C@H]4CCCO4)C3)C2)c1` (stereo not given in full), for which the Percent Effect in [1] is -5.07%; in assay [2], 3.9%; in assay [3], -0.211%; with Trypanosoma cruzi, -0.75%; in [4], 3.65%; in assay [5] it was 4.55%. Further, the Percent Effect in the assay listed under Homo sapiens was 0.637%; in assay [6], 12.6%; in [7], 15%; in assay [8], -10.7%.
